The results in this text go back to ChEMBL document CHEMBL4808148, “HDAC6 screening dataset using tau-based substrate in an enzymatic assay yields selective inhibitors and activators” (2021).

The target of experiment [1] is T1, Protein deacetylase HDAC6 (Homo sapiens) (UniProt Q9UBN7).
T1 sequence (whole entry): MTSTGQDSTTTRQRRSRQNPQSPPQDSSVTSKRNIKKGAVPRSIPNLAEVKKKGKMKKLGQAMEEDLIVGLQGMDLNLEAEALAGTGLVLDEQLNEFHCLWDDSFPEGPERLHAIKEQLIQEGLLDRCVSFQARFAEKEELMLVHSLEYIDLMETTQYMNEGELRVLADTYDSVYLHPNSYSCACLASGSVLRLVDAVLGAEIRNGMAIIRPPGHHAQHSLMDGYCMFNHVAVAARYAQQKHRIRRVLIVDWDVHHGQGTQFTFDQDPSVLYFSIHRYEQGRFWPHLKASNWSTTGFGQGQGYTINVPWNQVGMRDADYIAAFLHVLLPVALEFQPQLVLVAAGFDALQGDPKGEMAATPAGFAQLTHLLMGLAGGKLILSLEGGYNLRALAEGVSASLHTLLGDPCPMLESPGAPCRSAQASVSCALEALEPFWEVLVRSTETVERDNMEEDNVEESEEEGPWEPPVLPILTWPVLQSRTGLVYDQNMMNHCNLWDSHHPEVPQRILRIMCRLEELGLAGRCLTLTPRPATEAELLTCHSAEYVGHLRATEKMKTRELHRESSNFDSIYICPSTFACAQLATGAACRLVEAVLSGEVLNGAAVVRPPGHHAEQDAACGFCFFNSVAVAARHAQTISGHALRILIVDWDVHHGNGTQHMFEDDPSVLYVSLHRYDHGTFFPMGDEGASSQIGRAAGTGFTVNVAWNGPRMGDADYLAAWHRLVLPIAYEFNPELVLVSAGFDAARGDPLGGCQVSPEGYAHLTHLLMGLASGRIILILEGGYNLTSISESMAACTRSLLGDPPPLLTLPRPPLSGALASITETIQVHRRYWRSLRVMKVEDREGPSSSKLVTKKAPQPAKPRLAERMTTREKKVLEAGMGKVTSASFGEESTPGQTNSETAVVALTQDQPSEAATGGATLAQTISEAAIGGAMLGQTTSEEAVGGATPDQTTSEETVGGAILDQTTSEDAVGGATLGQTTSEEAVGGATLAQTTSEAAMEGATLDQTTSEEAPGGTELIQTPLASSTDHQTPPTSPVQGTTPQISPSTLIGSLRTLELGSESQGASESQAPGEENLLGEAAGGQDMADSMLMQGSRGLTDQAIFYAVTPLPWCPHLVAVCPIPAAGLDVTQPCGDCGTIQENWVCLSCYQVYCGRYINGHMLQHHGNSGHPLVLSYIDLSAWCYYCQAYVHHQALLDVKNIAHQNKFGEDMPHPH
The following applies: at 10 µM.

Experiment [2] deals with Protein deacetylase HDAC6 (Homo sapiens) (UniProt Q9UBN7). The following applies: at 10 µM. The source holds these as a separate data set.

Several values for one entry are separate records, joined by “and”; a condition that tells them apart may be missing. Identical values can stand only once. Out of some 5,600 compounds screened, about 150 (2.7%) showed an effect of 50% or more. What follows is part of a selection rich in strong results, with near analogues and random picks from the rest. Residues, ends and D or L forms follow the SMILES beside them.

`CCC[S+]([O-])c1ccc2[nH]c(NC(=O)OC)nc2c1` (centres undefined): the inhibition in experiment [1] came to 68.9%.

For `Cc1nc(NS(=O)(=O)c2ccc(N)cc2)oc1C`, the inhibition in experiment [1] is 32.6%.

Regarding `CCC(=O)NO`, the inhibition in experiment [1] is 44.5%.

For the compound `C=CC(=O)N1CCC[C@@H](n2nc(-c3ccc(Oc4ccccc4)cc3)c3c(N)ncnc32)C1`, in experiment [1], the inhibition is 51%.

As for `CCCSc1ccc2[nH]c(NC(=O)OC)nc2c1`, the inhibition in experiment [1] amounted to 41.8%.

For `CS(=O)(=O)OC[C@H](O)[C@@H](O)COS(C)(=O)=O`, in experiment [1], the inhibition was 2%.

As for `CC1CCC2C(C)(C)C3CC12CCC3(C)O` (centres undefined), the inhibition in experiment [1] amounted to 3.35%.

Take `c1ccc(-c2cnn3cc(-c4ccc(OCCN5CCOCC5)cc4)cnc23)cc1`: the inhibition in experiment [1] is 78.4%.

Take `c1ccc(CN2CCC3(CCc4ccccc43)CC2)cc1`: in experiment [1], the inhibition is -2.02%.

`COc1ccc([C@]2(O)CC[C@H](N3CC[C@@H](NC(=O)CNC(=O)c4cccc(C(F)(F)F)c4)C3)CC2)cn1`: the inhibition in experiment [1] is 0.65%.

Consider `CCO[C@@H](Cc1ccc(OCCn2c(C)ccc2-c2ccc(SC)cc2)cc1)C(=O)O`, for which the inhibition in experiment [1] is 46.3%.

As for `COc1cc(C(=O)NCCCCCC(=O)O)cc(OC)c1OC`, the inhibition in experiment [1] was found to be -4.19%.

In the case of SATRAPLATIN, CHEMBL3833367, the inhibition in experiment [2] is -6.7%.

Take `CN1[C@H]2C[C@H](OC(=O)[C@H](CO)c3ccccc3)C[C@@H]1[C@@H](O)C2` (racemic): the inhibition in experiment [1] stood at 0.83%.

For the compound `O=C(Nc1ccc(S(=O)(=O)Nc2ccccc2Cl)c(Cl)c1)c1ccccn1`, in experiment [1], the inhibition was 13.9%.

Take `C=C1/C(=C\C=C2/CCC[C@]3(C)[C@@H]([C@H](C)CCCC(O)(C(F)(F)F)C(F)(F)F)CC[C@@H]23)C[C@@H](O)C[C@@H]1O`: the inhibition in experiment [1] was 4.32%.

For `COc1cc(NC(=O)c2ccccn2)ccc1Cl`, the inhibition in experiment [1] is 94.4%.

Consider `c1ccc(OCc2ccc(CCCN3CCOCC3)cc2)cc1`, for which, in experiment [1], the inhibition turned out to be 22.1%.

For `COCCOc1cnc2ccn([C@H](C)c3nnc4c(F)cc(-c5cnn(C)c5)cn34)c(=O)c2c1`, the inhibition in experiment [1] was -3.49%.

Turning to `COC(=O)C1=C(C)N(C)C(C)=C(C(=O)OC)C1c1ccc(C(F)(F)F)cc1`, in experiment [1], the inhibition was 1.92%.

In the case of `C=CC(=O)N1CCC[C@@H](n2c(=O)n(-c3ccc(Oc4ccccc4)cc3)c3c(N)ncnc32)C1`, the inhibition in experiment [1] stood at 6.07%.

Regarding `Cc1cccc(C)c1NC(=O)[C@H]1CCCCN1C`, the inhibition in experiment [1] is 2.44%.

With `COc1cc(OCc2cccc(-c3ccccc3)c2C)cc(OC)c1CN1CCCC[C@H]1C(=O)O`, the inhibition in experiment [1] is 51.3%.

Regarding `O=C(Nc1cnc(Cl)nc1)c1ccc(F)c(F)c1`, the inhibition in experiment [1] turned out to be -4.2%.

For `CC(C)(O)CC(=O)O`, the inhibition in experiment [1] was 1.27%.

Regarding `CC(=O)N1CCC[C@H]1C(=O)N[C@@H](Cc1cnc[nH]1)C(=O)N[C@@H](CO)C(=O)N[C@@H](CS)C(=O)N[C@@H](CC(N)=O)C(N)=O` (Ac-PHSCN-NH2), the inhibition in experiment [1] is -4.4%.

Turning to `Cc1nc2ccc(-n3ncc(C(=O)c4cc5ccccc5[nH]4)c3N)cc2[nH]1`, the inhibition in experiment [1] was 95.7%.

Turning to `C#CC1(OCC(O)CN2CCN(c3cccc(C(F)(F)F)c3)CC2)CCCCC1` (centres undefined), the inhibition in experiment [1] was 3.19%.

In the case of `c1cc(-c2cnn3cc(-c4ccc(OCCN5CCCCC5)cc4)cnc23)ccn1`, in experiment [1], the inhibition turned out to be 60.7%.

On to `O=C(OCCO)c1ccccc1O`, for which the inhibition in experiment [1] was 0.47%.

Take `O=C(/C=C/c1ccccc1)NC(NC(=S)Nc1cccc2cccnc12)C(Cl)(Cl)Cl` (centres undefined): the inhibition in experiment [1] is 3.55%.

Consider `CC(C)(S)C(=O)N[C@@H](CS)C(=O)O`, for which the inhibition in experiment [1] turned out to be 6.63%.

`O=C(O)c1ccccc1S`: the inhibition in experiment [1] is -3.38%.

Take `CN1CCN(Cc2ccc(Nc3ncc(Cl)c(Nc4ccccc4S(=O)(=O)N(C)C)n3)cc2)CC1`: in experiment [1], the inhibition was -1.57%.

For the compound `O=[N+]([O-])c1cn2c(n1)OC[C@@H](OCc1ccc(-c3ccc(OC(F)(F)F)cc3)nc1)C2`, the inhibition in experiment [1] is 4.86%.

For the compound `CN1CCN(c2ccc3[nH]c(-c4ccc5[nH]c(-c6ccc(O)cc6)nc5c4)nc3c2)CC1`, the inhibition in experiment [1] is 5.09%.

Take `CC(C)C(=O)SCCCCC[C@H](NC(=O)OC(C)(C)C)C(=O)NC12CC3CC(CC(C3)C1)C2`: the inhibition in experiment [1] is 52.4%.

With `NC[C@H]1O[C@H](O[C@H]2[C@H](O[C@@H]3O[C@H](CO)[C@@H](O)[C@H]3O)[C@@H](O)[C@H](N)C[C@@H]2N)[C@H](N)[C@@H](O)[C@@H]1O`, in experiment [1], the inhibition was -5.95% and -3.47%.

On to `O=C(O)c1cc(O)c(O)c(O)c1`, for which the inhibition in experiment [1] was -7.85%.

Take `O=C(O)CC1CC(c2ccccc2)=NO1` (centres undefined): in experiment [1], the inhibition came to -4.54%.

For the compound `CNC(=O)c1cccc2cc(Oc3ccnc4cc(OCC5(N)CC5)c(OC)cc34)ccc12`, the inhibition in experiment [1] is 11.4%.

As for `CN1C(=O)C(N2CCCCC2)S/C1=C\C(=O)O` (centres undefined), the inhibition in experiment [1] was 0.03%.

With `Cc1ccc(S(=O)(=O)Nc2ccc3c(c2)c(C(=O)C(F)(F)F)cn3CC(=O)N[C@@H](CC(C)C)C(=O)O)cc1`, the inhibition in experiment [1] was determined as -4.82%.

In the case of `O=C(Nc1ccc(Br)cc1)c1cc(Br)cc(Br)c1O`, the inhibition in experiment [1] was 47.3%.
